Bioassay records as filed in PubChem BioAssay.
PLK1 PBD inh = qHTS for Inhibitors of PLK1-PDB (polo-like kinase 1 - polo-box domain): Primary Screen; Plk1 PBD binding of FITC phosphopeptide, fluorescence polarization; hit rate 2.8% among 360,000; Potency, µM, inactives show max response, negative = inhibition, most hits filed as inhibitors; further: potency means the concentration at half of the fitted maximal effect; series mostly up to about 57 µM; on the % scale 0 is the no-effect control and ±100 the full control effect; nearly all actives have a fitted effect of over 65% in size
G9a block = qHTS Assay for Inhibitors of Histone Lysine Methyltransferase G9a. hit rate 8.8% among 350,000. AID 504332, 2011. Histone-lysine N-methyltransferase EHMT2 (Homo sapiens), Q96KQ7. Potency, µM (highest dose often 102 µM), inactives show at the top dose activity, negative = inhibition, actives largely listed as inhibitors. G9a H3K9 monomethylation, AlphaScreen, 2 h; further: potency means the concentration at half of the fitted maximal effect; on the % scale 0 is the no-effect control and ±100 the full control effect; nearly all actives have a fitted effect of over 75% in size
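G9a (20 nM) preincubated 15 min RT with compounds, then 500 nM biotinylated H3K9 peptide and 20 uM SAM added; 2 h RT reaction. Monomethyl-H3K9 product detected by AlphaScreen with anti-H3K9me1 antibody, streptavidin donor and anti-rabbit IgG acceptor beads.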
JMJD2A Tudor inh = qHTS Assay for Inhibitors of JMJD2A-Tudor Domain; Lysine-specific demethylase 4A (Homo sapiens), O75164; AlphaScreen JMJD2A-Tudor / H3K4me3 peptide binding; Potency, µM (series often up to 114 µM), for inactives: at the highest dose activity change, negative = inhibition, usual class: inhibitors; hit rate 4.4% among 390,000; further: potency means the concentration at half of the fitted maximal effect; on the % scale 0 is the no-effect control and ±100 the full control effect; nearly all actives have a fitted effect of over 50% in size
HP1b chromo inh = HTS for Inhibitors of HP1-beta Chromodomain Interactions with Methylated Histone Tails; Potency, µM (highest dose often 114 µM), for the others: top-dose activity change, negative = inhibition, actives largely listed as inhibitors; AlphaScreen HP1-beta / biotin-H3K9me3 peptide binding; hit rate 0.56% among 390,000; AID 540317, 2011; Chromobox protein homolog 1 (Homo sapiens), P83916; further: potency means the concentration at half of the fitted maximal effect; nearly all actives have a fitted effect of over 70% in size
Target sequence (P83916 whole entry, looked up): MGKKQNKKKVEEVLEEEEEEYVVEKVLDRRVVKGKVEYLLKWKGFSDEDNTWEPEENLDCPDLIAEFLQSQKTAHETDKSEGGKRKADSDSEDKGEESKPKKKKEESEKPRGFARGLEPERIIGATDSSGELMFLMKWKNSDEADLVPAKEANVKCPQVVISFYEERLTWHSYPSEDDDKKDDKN
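AlphaScreen: HP1-beta (50 nM) preformed 30 min with biotin-H3(1-18)K9me3 peptide (50 nM) in PBS pH 7.4, 0.01% Tween-20. Compound added for 30 min at RT, then streptavidin donor/nickel chelate acceptor beads (10 ug/mL) for 30 min.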
PI5P4Ka inh = qHTS for Inhibitors of phosphatidylinositol 5-phosphate 4-kinase (PI5P4K); max response, %; hit rate 1.2% among 330,000; PI5P4Kalpha enzyme, ADP-Glo luminescence, 60 min; active compounds read low; active means max response of -50% or lower; inconclusive means between -30% and -50%; inactive means -30% or higher; further: value at the top dose of about 77 µM; on the % scale 0 is the no-effect control and ±100 the full control effect
Target sequence (P48426 whole entry, looked up): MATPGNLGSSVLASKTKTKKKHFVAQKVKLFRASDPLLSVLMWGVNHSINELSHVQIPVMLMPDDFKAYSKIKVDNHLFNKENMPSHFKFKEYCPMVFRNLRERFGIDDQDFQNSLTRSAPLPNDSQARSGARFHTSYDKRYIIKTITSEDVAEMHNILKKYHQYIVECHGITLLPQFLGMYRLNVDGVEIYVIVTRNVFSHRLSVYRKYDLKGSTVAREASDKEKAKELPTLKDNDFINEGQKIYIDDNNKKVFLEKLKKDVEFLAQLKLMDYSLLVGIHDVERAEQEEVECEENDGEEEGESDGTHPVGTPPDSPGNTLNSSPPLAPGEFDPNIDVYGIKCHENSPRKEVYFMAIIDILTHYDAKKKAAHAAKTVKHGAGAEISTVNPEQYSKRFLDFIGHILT
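qHTS, 1536-well: enzyme/substrate mix, compound by pin tool, 5 microM ATP final; RT 60 min; ADP-Glo reagents 1 (45 min) then 2 (30 min); luminescence.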
BAZ2B inh = qHTS Assay for Inhibitors of BAZ2B; AlphaScreen BAZ2B-H3K14Ac peptide displacement; AID 504333, 2011; Potency, µM (highest dose often 114 µM), inactives show at the top dose activity change, negative = inhibition, usual class: inhibitors; hit rate 4.4% among 360,000; Bromodomain adjacent to zinc finger domain protein 2B (Homo sapiens), Q9UIF8; further: potency means the concentration at half of the fitted maximal effect; on the % scale 0 is the no-effect control and ±100 the full control effect; nearly all actives have a fitted effect of over 60% in size
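AlphaScreen luminescence quantifies BAZ2B engagement of H3K14Ac peptide; the protein and biotinylated peptide are both at 50 nM final, buffer PBS pH 7.4 with 0.01% Tween-20, all steps at room temperature.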
* = called active by the depositor; u = inconclusive; x = no result given; ! = not active in a repeat; [ ] = another dose, or the depositor's remark. Sampled rows, rich in hits. Any-hit rate of the full collection: about 12%. Unless noted, the call rests on the fitted dose curve; in most records, active means well fitted curve in the direction sought with a large enough effect; inconclusive means small, poorly fitted or top-dose-only effect, or another doubt; inactive means no such curve, though single readings can be large; an effect the other way counts as inactive or inconclusive.

SMILES	PLK1 PBD inh	G9a block	JMJD2A Tudor inh	HP1b chromo inh	PI5P4Ka inh	BAZ2B inh
Cc1cccc2sc(NC(=O)c3cccn(Cc4ccccc4)c3=O)nc12	x	20%[59 µM]	-8%	-11%	x	-12%
Cn1cc(C(=O)c2ccccc2)c2ccccc21	-11%	-10%	-4%	32%	4	8%
Fc1ccccc1N1CCN(Cc2c(F)cccc2F)CC1	-11%	1.4µM*	3.5µM*	u	x	32µM*
Cc1cccc(CN2CCN(c3ccc(Cl)cc3)CC2)c1	4%	32µM*	22µM*	u	-11	50µM*
O=C(COc1ccccc1)N1CCN(Cc2c[nH]c3ccccc23)CC1	0%	13µM*	7.9µM*	-18%	5	x
CSc1ncc(/C=C2/C(=O)NC(=O)N(c3ccc(Cl)cc3)C2=O)cn1	12µM*	8.9µM*	u	-13%	u	-16%
COc1ccc(/C=C2\C(=O)NC(=O)N(CCC3=CCCCC3)C2=O)c(OC)c1	1.7µM*	11µM*	-42%	18%	u	13%
O=[N+]([O-])c1oc2ccc3ccccc3c2c1CCO	-1%	x	u	-9%	-3	x
COc1ccc(-c2cc(C(=O)N3CCN(c4ccccc4OC)CC3)c3cc(C(C)C)ccc3n2)cc1	x	-8%[59 µM]	-25%	20%	x	u
O=[N+]([O-])c1cccnc1N1CCCNCC1	-1%	45µM*	-17%	10%	-3	-3%
COc1ccc(-n2c(O)c(/C=C3\C=Nc4ccccc43)c(=O)[nH]c2=O)cc1	-10%	x	-13%	40%	-5	u
COc1cc(/C=N/NP(=S)(c2ccccc2)c2ccccc2)ccc1O	u	45µM*	u	-39%	-1	-35%
Cc1cc(-c2ccc(C)c(S(=O)(=O)N3CCOc4ccc(Cl)cc43)c2)on1	x	24%[59 µM]	-10%	64%	x	33%
COc1ccc2[nH]cc(CCN(C)C)c2c1	3%	56µM*!	-12%	9%	1	21%
CCCN1CCC[C@@H]2Cc3nc(N)ncc3C[C@H]21	-6%	11µM*!	-30%	24%	4	x
NC(=O)c1sc2nc3c(c(-c4cccs4)c2c1N)CCCC3	x	22µM*	x	x	x	-26%
Cc1ccccc1NC(=O)CCl	-6%	5%	-9%	36%	-1	0%
O=C(CCN1CC2CCC(CC2)C1)c1cccs1	24µM*	x	-34%	-29%	14	x
CN(Cc1cccc(-c2ccncc2)c1)C(=O)Oc1ccc([N+](=O)[O-])cc1	-2%	x	x	x	-5	x
CN1C(=O)C(=Cc2ccc(N(C)C)c([N+](=O)[O-])c2)C(=O)N(C)C1=O	x	117%[59 µM]	x	x	x	14%
Cc1cc(/C=C2\C(=O)NC(=S)N(C)C2=O)c(C)n1C1CCCCC1	6%	u	-15%	21%	1	-21%
COc1cc(CN2CC3CC(C2)c2cccc(=O)n2C3)cc(OC)c1OC (stereo unspecified)	1%	-11%[12.7 µM]	-28%	2%	x	79µM*
CN(C)CC1CCCCC1OC(=O)Cc1ccc(Cl)c([N+](=O)[O-])c1 (stereo unspecified)	-19%	u	14µM*	u	-10	u
CCOC(=O)[C@]12Cc3cc(OC)ccc3[C@H]1N(C1CCCCC1)C(=O)c1ccccc12	3µM*	x	x	x	-5	x
CCOc1cccc(=NC2CCCCC2)c2c(C)n(C)c(C)c12	-3%	50µM*	u	u	-2	u
SMILES	PLK1 PBD inh	G9a block	JMJD2A Tudor inh	HP1b chromo inh	PI5P4Ka inh	BAZ2B inh
COC(=O)c1ccc(N2C(=O)CC(N3CCC(n4c(=O)[nH]c5ccccc54)CC3)C2=O)cc1 (stereo unspecified)	-9%	u	-25%	44%	0	-1%
CC1=CC(=O)NP(=O)(Oc2ccc3ccccc3c2)N1 (stereo unspecified)	6.7µM*	3.5µM*	45µM*	14µM*	-15	x
COc1ccc(CNC(=O)/C=C/c2ccc3[nH]cc(CCN(C)C)c3c2)cc1	-6%	40µM*!	-33%	20%	2	u
Cc1cc(=O)oc2cc(Oc3ccc([N+](=O)[O-])cc3C(F)(F)F)ccc12	-18%	x	u	-2%	-1	x
O=c1c2ccccc2nc(/C=C/c2ccccc2)n1-c1ccc(O)cc1	-10%	5%	-22%	1%	-3	-21%
Cc1ccc(OC(=O)N(C)C[C@@H]2OCc3cnnn3CCCC(=O)N([C@@H](C)CO)C[C@@H]2C)cc1	-11%	x	x	x	1	x
COCCN(CCOC)C(=O)CCn1c(=O)oc2ccccc21	-5%	u	u	16%	1	-4%
O=C(O)CCCc1ccc(N(CCCl)CCCl)cc1	-21%	-1%[59 µM]	-31%	22%	4	56µM*
CN1C(=O)NC(=O)/C(=C/c2ccc(C(=O)O)cc2)C1=O	12µM*	-42%	-11%[11.4 µM]	43%	u	-17%
CCOc1ccc(CN(CCc2ccc3c(c2)OCO3)Cc2cccc(OC)c2)cc1	x	2.2µM*	6.3µM*	u	x	32µM*
COc1cc(C(=O)OCc2cc(=O)c(O)co2)ccc1OC(F)F	-2%	u	-9%	15%	0	u
c1ccc2c(N3CCNCC3)cccc2c1	-7%	17µM*!	-16%	51%	23	x
Cc1onc(-c2ccccc2Cl)c1C(=O)OCC(=O)c1ccc2c(c1)OCCO2	u	18%	u	-6%	0	16%
C[C@@H]1O[C@H](O[C@@H]2CC[C@@]3(C=O)[C@H]4CC[C@@]5(C)[C@@H](C6=CC(=O)OC6)CC[C@@]5(O)[C@@H]4CC[C@]3(O)C2)C[C@H](O)[C@@H]1O	x	6%[21.5 µM]	x	x	x	x
CC(C)(C)NCc1cccn1-c1sc2c(c1C#N)CCCC2	4%	u	28µM*	u	-2	56µM*
CCN(CC)c1ccc(/C=C2/C(=O)NC(=O)N(CC3CCCO3)C2=O)cc1 (stereo unspecified)	u	x	-22%	0%	-23	u
COc1ccc(C(=O)Nc2nnc(S(=O)(=O)N(CC(C)C)c3ccc(C)cc3)s2)cc1OC	x	0%[59 µM]	55%	103%	x	86%
Clc1ccc(C(Cl)(Cl)Cl)c(Cl)c1	11µM*	6%[0.501 µM]	42%	82%	-1	7%
Oc1cc2c(cc1CN1CCN(c3ccc(F)cc3)CC1)OCO2	-24%	8.9µM*	u	-10%	-4	u
C=CCN1CC[C@]23c4c5ccc(O)c4O[C@H]2/C(=N/NC(=O)c2ccccc2)CC[C@@]3(O)[C@H]1C5	-5%	35µM*	-16%	31%	-11	x
